In the library only some 2.4% were active in any assay of this set; here they are far more common.
Pol kappa inh: qHTS for Inhibitors of Polymerase Kappa; hit rate 0.53% among 400,000; DNA polymerase kappa (Homo sapiens), Q9UBT6; Potency, µM (titrated, usually from 107 µM), hits mostly inhibitors; purified Pol kappa, fluorescent DNA synthesis assay, 10 min; AID 588579, 2011
Target sequence (Q9UBT6 whole entry, looked up): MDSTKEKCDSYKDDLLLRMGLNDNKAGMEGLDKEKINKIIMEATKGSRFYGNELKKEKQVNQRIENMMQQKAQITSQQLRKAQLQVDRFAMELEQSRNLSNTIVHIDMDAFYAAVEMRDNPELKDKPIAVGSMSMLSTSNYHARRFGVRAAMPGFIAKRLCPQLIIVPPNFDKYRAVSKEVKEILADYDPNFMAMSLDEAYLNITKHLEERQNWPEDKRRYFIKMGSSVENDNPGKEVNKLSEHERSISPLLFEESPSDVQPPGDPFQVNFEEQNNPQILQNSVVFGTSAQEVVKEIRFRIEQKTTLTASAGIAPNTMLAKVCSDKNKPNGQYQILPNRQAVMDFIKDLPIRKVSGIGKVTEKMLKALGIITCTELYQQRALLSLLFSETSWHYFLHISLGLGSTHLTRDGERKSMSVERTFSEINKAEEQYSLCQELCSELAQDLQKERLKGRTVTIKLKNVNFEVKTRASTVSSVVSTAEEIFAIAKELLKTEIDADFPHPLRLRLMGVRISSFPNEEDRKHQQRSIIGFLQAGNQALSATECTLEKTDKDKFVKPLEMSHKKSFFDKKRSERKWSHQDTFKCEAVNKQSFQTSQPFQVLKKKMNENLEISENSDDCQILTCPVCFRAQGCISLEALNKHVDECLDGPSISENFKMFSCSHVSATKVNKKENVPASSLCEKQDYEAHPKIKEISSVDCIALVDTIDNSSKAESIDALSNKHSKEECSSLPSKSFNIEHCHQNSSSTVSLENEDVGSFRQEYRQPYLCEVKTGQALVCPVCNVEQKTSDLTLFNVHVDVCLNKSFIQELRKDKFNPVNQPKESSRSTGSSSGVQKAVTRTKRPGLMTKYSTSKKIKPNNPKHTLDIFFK
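Activity was followed as the change in fluorescence between reads at 0 and 10 min after starting the reaction with 50 nM substrate. Beforehand, 10 nM polymerase had been preincubated with compound for 15 min at room temperature.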
POLI inh: qHTS for Inhibitors of Polymerase Iota. DNA polymerase iota (Homo sapiens), Q9UNA4. Pol iota fluorescent replication assay, 10 min. AID 588590, 2011. Potency, µM (titrated, usually from 115 µM), hits mostly inhibitors. hit rate 1% among 390,000
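Fluorescent replication assay read twice, at 0 min and 10 min after adding 50 nM (final) substrate. Enzyme (10 nM) and compounds were first incubated 15 min at room temperature; enzyme-free buffer wells were negative controls.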
L3MBTL1 inh: qHTS Assay for the Inhibitors of L3MBTL1 | Lethal(3)malignant brain tumor-like protein 1 (Homo sapiens), Q9Y468 | AlphaScreen L3MBTL1–H3K9me1 peptide binding | Potency, µM (series often up to 57.1 µM), hits mostly inhibitors | hit rate 0.66% among 230,000 | AID 485360, 2010; also: nearly all actives have a fitted effect of over 60% in size
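Read-out is AlphaScreen signal from streptavidin donor and nickel chelate acceptor beads (10 ug/mL final each) bridging L3MBTL1 (50 nM) and biotinylated K9-monomethylated H3(1-15) peptide (75 nM), after 30 min compound exposure at room temperature.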
POLB inh: qHTS Assay for Inhibitors of DNA Polymerase Beta; Pol beta primer extension/strand displacement, fluorescence kinetic; Potency, µM (top dose mostly 114 µM), actives largely listed as inhibitors; hit rate 1.3% among 340,000; AID 485314, 2010
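Human Pol beta at 10 nM; strand-displacement substrate 50 nM final. Compound exposure 15 min at room temperature before start, reaction 10 min at room temperature.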
Pol eta inh: qHTS for Inhibitors of Polymerase Eta. DNA polymerase eta (Homo sapiens), Q9Y253. recombinant Pol eta, fluorescent DNA replication assay. Potency, µM (highest dose often 114 µM), actives largely listed as inhibitors. hit rate 1.2% among 390,000. AID 588591, 2011
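Pol eta at 10 nM preincubated with compounds 15 min at room temperature; reaction started with fluorescent substrate (50 nM final) and read kinetically at 0 and 10 min.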
Of the large screens only hits and unclear results are named; the others gave an inactive call. Calls follow the shape of the dose curve; as a rule, active = well fitted curve in the direction sought with a large enough effect; inconclusive = small, poorly fitted or top-dose-only effect, or another doubt; inactive = no such curve, though single readings can be large; an effect the other way counts as inactive or inconclusive.

Cc1ccc(-c2cc(C(=O)Nc3nccs3)c3ccccc3n2)o1	POLI inh inconclusive, L3MBTL1 inh inconclusive, POLB inh 25µM, Pol eta inh inconclusive
CCCCCC(=O)O[C@H](CC(=O)O)C[N+](C)(C)C	none (no result: POLI inh, L3MBTL1 inh, POLB inh, Pol eta inh)
OCC1OC(O)C(O)C(O)C1O (configuration not stated)	none (no result: POLI inh, L3MBTL1 inh, POLB inh, Pol eta inh)
Cc1cccc(NC(=O)Cn2nnc(-c3nc(-c4ccncc4)no3)c2N)c1	POLB inh 56µM (no result: L3MBTL1 inh, Pol eta inh)
O=C(O)C1CC=CCC1C(=O)Nc1ccc2c(c1)OCCO2 (configuration not stated)	L3MBTL1 inh inconclusive, POLB inh 20µM, Pol eta inh inconclusive
Cc1ccc2oc(C(=O)Nc3c(C(=O)Nc4cccc(Cl)c4)oc4ccccc34)cc(=O)c2c1	none (no result: L3MBTL1 inh)
COc1ccc(C(CC(=O)c2ccccc2)C2CCCCC2=O)cc1 (configuration not stated)	none (no result: L3MBTL1 inh)
Cc1nnc(N/N=C/c2ccccc2C(F)(F)F)n1N	POLI inh inconclusive (no result: L3MBTL1 inh)
CCOc1cccc(-c2nc3ccccc3c(=O)o2)c1	none (no result: L3MBTL1 inh)
CC(=O)Nc1ccc(SCC(c2ccccc2)N2CCN(C)CCC2=O)cc1 (configuration not stated)	none (no result: L3MBTL1 inh, POLB inh, Pol eta inh)
COc1ccc(C(=O)C=Cc2ccc(OCc3ccccc3)c(OC)c2)cc1OC	none (no result: Pol kappa inh, POLI inh, L3MBTL1 inh, POLB inh)
COc1ccc(OCC(=O)Nc2nc3ccc(NC(C)=O)cc3s2)cc1	POLB inh 22.4µM, Pol eta inh inconclusive
COc1ccc2c(c1)c(CC(=O)Nc1ccc(C(C)=O)cc1)c(C)n2C(=O)c1ccc(Cl)cc1	Pol eta inh inconclusive
CC(=O)c1c(C)oc2ccc(NS(=O)(=O)c3ccc(O)c(C(=O)O)c3)cc12	POLI inh inconclusive, L3MBTL1 inh inconclusive, POLB inh inconclusive, Pol eta inh 25.1µM
CC(C)(C)[C@H]1CCC(=O)N(CCSc2ccc(Br)cc2)CC1	POLI inh inconclusive (no result: L3MBTL1 inh, POLB inh, Pol eta inh)
CCc1ccc(S(=O)(=O)c2cn(Cc3ccccc3)c3cc(F)c(F)cc3c2=O)cc1	none (no result: L3MBTL1 inh)
CCCCCCC[n+]1ccc(/C=C/c2c(C)[nH]c3ccccc23)cc1	none (no result: L3MBTL1 inh, POLB inh, Pol eta inh)
COc1ccc(CNC(=O)c2cc3c(s2)-c2c(C)cccc2OC3)cc1	POLI inh inconclusive, POLB inh 14µM (no result: L3MBTL1 inh)
CC(C)(C)OC(=O)N(Cc1ccccc1)Cc1ccccc1OCc1cccc(NC(=O)c2ccccc2)c1	none (no result: L3MBTL1 inh, POLB inh)
O=C(O)/C(=C/c1ccc(Cl)c([N+](=O)[O-])c1)c1ccc(S(=O)(=O)N2CCCCC2)s1	Pol kappa inh 89µM, POLI inh inconclusive, Pol eta inh 28µM (no result: L3MBTL1 inh, POLB inh)
COc1ccc(NC(=O)Cn2nnc(-c3nc(-c4ccncc4)no3)c2N)cc1OC	POLB inh 79µM (no result: L3MBTL1 inh, Pol eta inh)
Cc1cc(C)cc(C(=O)Nc2ccc(-c3nc4ncccc4o3)cc2)c1	POLB inh 14µM, Pol eta inh inconclusive (no result: L3MBTL1 inh)
Cn1nc([N+](=O)[O-])c(C(C#N)c2ccccn2)c(Cl)c1=O (configuration not stated)	POLI inh inconclusive
C=CCNc1nc(C(=O)OCC(=O)Nc2ccc(S(N)(=O)=O)cc2)cs1	POLI inh 28µM, Pol eta inh 56µM (no result: POLB inh)
O=C(O)c1ccc(C2CCCCC2)cn1	L3MBTL1 inh 17.8µM
Cc1c2cc[n+](CCN3CCCCC3)cc2c(C)c2c1[nH]c1ccc(O)cc12	Pol kappa inh 35µM, POLI inh 25µM, Pol eta inh 2.8µM (no result: L3MBTL1 inh, POLB inh)
Cc1ccccc1NC(=O)CSc1nnc(-c2ccco2)c(-c2ccco2)n1	Pol kappa inh 32µM, POLI inh 10µM, POLB inh 14µM, Pol eta inh 50µM
COC(=O)c1c(C)sc(-c2c(-c3ccc4c(c3)OCCO4)[nH]c3[nH]c(=O)[nH]c(=O)c23)c1O	Pol kappa inh inconclusive, POLI inh inconclusive, POLB inh 40µM (no result: L3MBTL1 inh, Pol eta inh)
Cn1c(=O)c2c(-c3ccc(Br)cc3)n(Cc3ccc(F)cc3)cc2n(C)c1=O	Pol kappa inh inconclusive, POLI inh 89µM (no result: L3MBTL1 inh)
O=S(=O)(O)c1ccc2c(N=Nc3ccc(S(=O)(=O)O)c4ccccc34)c(O)c(S(=O)(=O)O)cc2c1	Pol kappa inh 45µM, POLI inh 45µM (no result: L3MBTL1 inh, POLB inh, Pol eta inh)
COc1cccc(CNC(=O)c2ccc(F)c(S(=O)(=O)N3CCCCC3)c2)c1	none (no result: Pol kappa inh, POLI inh, L3MBTL1 inh, POLB inh)
N[C@@H](C(=O)O)[C@@H](CC(=O)O)c1ccc(Cl)cc1	none (no result: POLI inh, L3MBTL1 inh, POLB inh, Pol eta inh)
Cc1nc2ccc(-c3nc4ccccc4[nH]3)cc2[nH]1	POLI inh inconclusive, POLB inh 13µM
Cc1ccc2c(c1)-c1onc(C(=O)N3CCN(c4cc(Cl)ccc4C)CC3)c1CO2	none (no result: L3MBTL1 inh)
C=C1C=C(C(F)F)n2ncc(C(=O)Nc3ccc(N(CC)CC)cc3)c2N1	none (no result: L3MBTL1 inh, POLB inh, Pol eta inh)
O=C1C[C@@H](c2ccc(O)cc2)Oc2cc(O[C@@H]3O[C@H](CO)[C@@H](O)[C@H](O)[C@H]3O)cc(O)c21	none (no result: POLI inh, L3MBTL1 inh, POLB inh, Pol eta inh)
O=C(N/N=C/c1cccc(Br)c1)c1ccc(Br)cc1	POLI inh inconclusive, POLB inh 10µM
CCN1CCN(C(=O)c2ccc3c(c2)N(Cc2cccc(F)c2)C(=O)c2ccccc2S3)CC1	POLI inh inconclusive, POLB inh inconclusive, Pol eta inh inconclusive (no result: L3MBTL1 inh)
CCOc1cc(CNc2ccc(N(C)C)cc2)cc(Br)c1OCC(=O)NC(C)(C)C	POLI inh 8.9µM, L3MBTL1 inh inconclusive
CSc1ccc(CCNC(=O)CSc2ccsc2[N+](=O)[O-])cc1	Pol kappa inh inconclusive, POLI inh inconclusive, Pol eta inh inconclusive
CCc1ccc(OCC(=O)NNC(=O)c2cc3ccccc3o2)cc1	POLB inh 25µM
Cc1nnc(N/N=C/c2cccc(C(F)(F)F)c2)n1N	POLI inh 12.6µM (no result: L3MBTL1 inh)
CCN(CC)CCNC(=O)CCn1c(=O)c2cccn2c2cccnc21	none (no result: L3MBTL1 inh)
C[C@H]1CN([C@@H](C)CO)C(=O)CCCn2nncc2CO[C@H]1CN(C)S(=O)(=O)c1ccc2ccccc2c1	none (no result: Pol kappa inh, POLI inh, L3MBTL1 inh, POLB inh)
CC(C)C(=O)Nc1cc2c3c(c1)CCC(=O)N3CCC2	Pol kappa inh inconclusive, POLI inh 35µM (no result: L3MBTL1 inh)
COc1cccc(N2CC(C(=O)Nc3nnc(SCCC4OCCO4)s3)CC2=O)c1 (configuration not stated)	POLI inh inconclusive, Pol eta inh 45µM (no result: L3MBTL1 inh)

Bioassay records (PubChem)
